# Results filed as inconclusive are left out. The source made the active and inactive calls. Calls follow the shape of the dose curve; as a rule, active = well fitted inhibition curve with a large enough effect in the signal ratio in the repeat runs (not every such curve was filed as active); inconclusive = weak or mixed curves; inactive = flat fitted curve, though single readings scatter; the % refers to the signal ratio.
# Molecular target: Progesterone receptor (Homo sapiens) (UniProt P06401)
# Test: qHTS assay to identify small molecule antagonists of the progesterone receptor (PR) signaling pathway (AID 1346795)
# Conditions: PR-UAS-bla HEK293T, beta-lactamase FRET ratio, 16 h; series mostly up to 92.4 µM; activity change, negative = inhibition: at the top concentration
# Excerpt: National Center for Advancing Translational Sciences [NCATS]
# NIH Chemical Genomics Center [NCGC]
# U.S. Environmental Protection Agency [EPA]
# National Institutes of Environmental Health Sciences [NIEHS]
# National Toxicology Program [NTP]
# U.S. Food and Drug Administration [FDA]
# Progesterone receptor (PR), a nuclear hormone receptor, plays an important role in development, metabolic homeostasis and reproduction. […] Endocrine disrupting chemicals (EDCs) and their interactions with steroid hormone receptors like PR causes disruption of normal endocrine function. To identify the compounds that inhibit PR signaling, a PR-UAS-bla GripTite cell line i.e. PR-UAS-bla HEK293T (Invitrogen, Carlsbad, CA, USA) containing a beta-lactamase reporter gene under the control of an Upstream Activator Sequence (UAS) was used to screen Tox21 10K compound library.
# Tox21 Assay Protocol Summary:
# PR-UAS-bla HEK293T cells were dispensed at 3,000 cells/4 uL of assay medium containing 2% charcoal stripped FBS per well into black wall/clear-bottom 1536-well plates using a Multidrop Combi (ThermoFisher Scientific, Waltham, MA) dispenser. After the assay plates were incubated at a 37C and 5% CO2 for 6 hr, 23 nL of compounds dissolved in DMSO, positive controls or DMSO only was transferred to the assay plate by a Pintool station (Kalypsys, San Diego, CA), followed by addition of 1 uL (1nM as final concentration) of Promegestone (R5020) in assay medium using a BioRAPTR FRD (Flying Reagent Dispenser, Aurora Discovery, San Diego, CA). The plates were incubated at 37C and 5% CO2 for 16 hr. Then 1 uL of LiveBLAzer B/G FRET substrate was added using a FRD. After the plates were incubated at room temperature for 2 hours, fluorescence intensity was measured by an Envision plate reader (PerkinElmer, Shelton, CT).
# % is scaled to controls: 0 for no effect and ±100 for the full control effect; potency is read from the fitted curve at half-maximal effect.
# Progesterone receptor (Homo sapiens), sequence (P06401 whole entry, looked up): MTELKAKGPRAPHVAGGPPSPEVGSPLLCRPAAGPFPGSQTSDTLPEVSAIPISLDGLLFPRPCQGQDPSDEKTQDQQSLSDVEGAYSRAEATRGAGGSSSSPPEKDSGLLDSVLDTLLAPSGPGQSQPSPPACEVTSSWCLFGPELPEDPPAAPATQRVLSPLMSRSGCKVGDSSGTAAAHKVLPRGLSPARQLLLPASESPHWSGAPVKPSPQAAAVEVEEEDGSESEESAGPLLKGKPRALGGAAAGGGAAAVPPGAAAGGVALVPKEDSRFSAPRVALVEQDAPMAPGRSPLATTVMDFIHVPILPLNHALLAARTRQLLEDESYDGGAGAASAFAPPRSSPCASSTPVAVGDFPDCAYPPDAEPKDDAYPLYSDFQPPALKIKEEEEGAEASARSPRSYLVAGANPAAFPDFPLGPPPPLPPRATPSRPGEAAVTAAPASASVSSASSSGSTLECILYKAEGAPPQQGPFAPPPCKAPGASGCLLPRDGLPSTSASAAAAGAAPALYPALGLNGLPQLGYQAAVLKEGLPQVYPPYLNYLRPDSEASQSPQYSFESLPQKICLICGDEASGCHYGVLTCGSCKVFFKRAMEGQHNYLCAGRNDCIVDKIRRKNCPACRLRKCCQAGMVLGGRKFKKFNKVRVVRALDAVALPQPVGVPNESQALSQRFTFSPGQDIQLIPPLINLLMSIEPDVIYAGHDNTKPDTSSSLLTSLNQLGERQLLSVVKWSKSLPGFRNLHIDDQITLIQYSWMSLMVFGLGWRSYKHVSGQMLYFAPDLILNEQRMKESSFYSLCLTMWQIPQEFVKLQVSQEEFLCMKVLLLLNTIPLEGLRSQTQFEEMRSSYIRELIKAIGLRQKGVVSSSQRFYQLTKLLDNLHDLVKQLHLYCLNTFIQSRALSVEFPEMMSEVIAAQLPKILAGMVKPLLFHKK
Compound,"activity change, negative = inhibition",Potency
c1cc2c(c(N3CCNCC3)c1)OCCO2,5.67% [at 42.5 µM] (inactive),–
CC(C)(C)NCC(O)c1cc(Cl)c(N)c(Cl)c1 (stereo not given),3.83% [at 42.5 µM] (inactive),–
CCC(=O)C(CCN(C)C)(c1ccccc1)c1ccccc1,-8.62% [at 42.5 µM] (inactive),–
CCCCCCI,2.9% (inactive),–
CCC1(c2ccccc2)C(=O)NC(=O)NC1=O,-0.448% (inactive),–
CCOP(=O)(N=C1SCCS1)OCC,6.2% (inactive),–
O=C(N[C@H]1CN2CCC1CC2)c1cc2ccoc2cn1,7.14% (inactive),–
ClC(Cl)(Cl)C(Cl)(Cl)Cl,1.27% (inactive),–
CC1CCC(=O)O1 (stereo not given),-1.42% (inactive),–
Fc1cc(Br)ccc1CBr,1.09% [at 42.5 µM] (inactive),–
COc1cc(OC)nc(Oc2cccc(Oc3nc(OC)cc(OC)n3)c2C(=O)O)n1,0.826% (inactive),–
CCOP(=S)(OCC)Oc1nc(Cl)n(C(C)C)n1,-9.51% (inactive),–
Nc1ccccc1Cl,10.6% (inactive),–
COP(=S)(OC)Oc1ccc(S(N)(=O)=O)cc1,2.69% [at 42.5 µM] (inactive),–
CCC(C)n1c(=O)[nH]c(C)c(Br)c1=O (stereo not given),4.46% (inactive),–
O=S(=O)(O)C(F)(F)C(F)(F)C(F)(F)C(F)(F)C(F)(F)C(F)(F)F,6.49% (inactive),–
OC(c1ccc(F)cc1)(c1cncnc1)c1ccccc1Cl (stereo not given),–,48.6 µM (active)
COC(=O)COc1ccc(Cl)cc1Cl,8.59% (inactive),–
OCCBr,-1.2% (inactive),–
CC(C)(C)OC(=O)c1ncn2c1[C@@H]1CCCN1C(=O)c1c(Br)cccc1-2,-6.2% [at 42.5 µM] (inactive),–

Compound,"activity change, negative = inhibition",Potency
COc1cc2c(cc1OC)[C@@]13CCN4CC5=CCO[C@H]6CC(=O)N2[C@H]1[C@H]6[C@H]5C[C@H]43,9.02% (inactive),–
Cc1nc(N)nc(N)n1,-18.9% (inactive),–
CC(C)CC#N,8.6% (inactive),–
CC(C)CC(N(C)C)C1(c2ccc(Cl)cc2)CCC1 (stereo not given),8.64% [at 42.5 µM] (inactive),–
CC(C(=O)c1ccccc1)N(C)C (stereo not given),9.06% [at 42.5 µM] (inactive),–
CCC(Cl)[N+](=O)[O-] (stereo not given),7.29% (inactive),–
Nc1cc2c3c(c1)C(c1ccccc1)=N[C@@H](NC(=O)c1cccnc1)C(=O)N3CC2,0.628% (inactive),–
ClCC(Cl)(Cl)Cl,2.12% (inactive),–
CCCSC(=O)Cl,3.04% (inactive),–
[As]#[In],8.7% (inactive),–
CCCCc1ccc(O)cc1,-13.3% (inactive),–
O=C1OC(c2ccc(O)c(S(=O)(=O)O)c2)(c2ccc(O)c(S(=O)(=O)O)c2)c2c(Br)c(Br)c(Br)c(Br)c21,6.12% [at 42.5 µM] (inactive),–
CC(=O)CCc1ccc2c(c1)OCO2,-8.75% (inactive),–
CCOC(=O)C1(c2ccccc2)CCN(CCc2ccc(N)cc2)CC1,8.39% [at 42.5 µM] (inactive),–
CC(C)CP(=S)(S)CC(C)C,–,0.486 µM (active)
NC1=NC(=O)C(c2ccccc2)O1 (stereo not given),3.5% [at 42.5 µM] (inactive),–
OC(c1ccccc1)(c1ccccc1)C1CCNCC1,-10.6% [at 42.5 µM] (inactive),–
COc1cccc(C(=O)NN(C(=O)c2cc(C)cc(C)c2)C(C)(C)C)c1C,-15.5% (inactive),–
COP(=S)(OC)Oc1c(Cl)cc(C)cc1Cl,–,27.3 µM (active)
CN1C[C@@H](NS(=O)(=O)N(C)C)C[C@@H]2c3cccc4c3c(cn4C)C[C@H]21,6.52% [at 42.5 µM] (inactive),–

# Reference: PubChem BioAssay (Tox21)
